Records with an inconclusive call do not appear. Activity calls are given as the source filed them. Calls come from the whole dose curve.
target: Retinoic acid receptor RXR-alpha (Homo sapiens) (UniProt P19793); test: qHTS assay to identify small molecule agonists of the RXR signaling pathway (AID 1159527); conditions: HEK293T RXRa-UAS-bla, beta-lactamase ratio, 16 h; series mostly up to 76.8 µM; activation: at the top concentration; note: nearly all actives have a fitted effect of over 35% in size
Sequence (P19793 whole entry, looked up): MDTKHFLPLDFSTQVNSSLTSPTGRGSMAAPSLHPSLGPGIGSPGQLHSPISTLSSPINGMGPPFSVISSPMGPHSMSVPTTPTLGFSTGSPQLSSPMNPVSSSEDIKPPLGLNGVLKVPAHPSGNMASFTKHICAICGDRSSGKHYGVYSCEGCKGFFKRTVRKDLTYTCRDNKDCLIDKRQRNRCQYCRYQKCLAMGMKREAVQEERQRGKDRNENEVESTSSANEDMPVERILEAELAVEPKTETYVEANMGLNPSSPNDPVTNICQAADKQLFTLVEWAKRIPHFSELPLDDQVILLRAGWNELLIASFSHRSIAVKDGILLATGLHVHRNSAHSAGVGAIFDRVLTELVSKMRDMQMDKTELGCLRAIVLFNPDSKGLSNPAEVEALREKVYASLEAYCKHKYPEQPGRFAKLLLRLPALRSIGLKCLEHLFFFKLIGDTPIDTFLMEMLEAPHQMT
Source text: U.S. Tox21 Program National Center for Advancing Translational Sciences [NCATS] NIH Chemical Genomics Center [NCGC] U.S. Environmental Protection Agency [EPA] National Institutes of Environmental Health Sciences [NIEHS] National Toxicology Program [NTP] U.S. Food and Drug Administration [FDA] Tox21 Assay Overview: The Retinoid X receptor (RXR), a nuclear hormone receptor expressed in liver, spleen, placenta, epidermis, central nervous system. These receptors are able to form homo and heterodimers with other nuclear receptors and due to this heterodimerizing ability, RXR functions as master regulators producing diverse physiological effects. Three subtypes of RXR exist; alpha, beta and gamma. Retinoid X receptor alpha (RXR-alpha) has potential roles in metabolic signaling pathways, skin alopecia, dermal cysts, cardiac development, insulin sensitization etc. Therefore screening environmental chemicals on RXR-alpha signaling can be used for the studies focused on such therapeutic applications. For quantification of RXR-alpha ligands signaling, GeneBLAzer RXR alpha-UAS-bla HEK 293T (Life Technologies, Carlsbad, CA) cells containing a beta-lactamase reporter-gene under control of Retinoid X receptor-alpha response element were used to screen Tox21 10K library.
Tox21 Assay Protocol Summary: RXR-alpha HEK 293T cells were dispensed at 2,000 cells/6 uL of assay medium containing 2% charcoal-stripped FBS using a Multidrop Combi (ThermoFisher Scientific, Waltham, MA) dispenser. The assay was performed in black wall/clear-bottom 1536-well plates (Greiner Bio-One North America Inc. Monroe, NC). 9-cis retinoic acid was used as a positive control in the agonist mode screen. After the assay plates were incubated at 37 C and 5% CO2 for 5 hr, 23 nL of compounds dissolved in DMSO, positive controls or DMSO only were transferred to the assay plate by a Pintool station (Kalypsys, San Diego, CA). The assay plates were incubated at 37 C and 5% CO2 for 16 hr. One uL of LiveBLAzer B/G FRET substrate (Life Technologies) was added using a Flying Reagent Dispenser (Aurora Discovery, San Diego, CA) and the plates were incubated at room temperature for 2 hr. Fluorescence intensity (405 nm excitation, 460/530 nm emission) was measured using an Envision plate reader (PerkinElmer, Shelton, CT).
% is set by controls: 0 for no effect and ±100 for the full control effect.

Compound | activation
C=C[C@@H](C)CCC=C(C)C | 4.99% (inactive)
COc1ccc(NS(=O)(=O)c2ccc(N)cc2)nn1 | 9.46% [at 35.3 µM] (inactive)
Cc1ccccc1N1CCN(CCc2nnc3n2CCCC3)CC1 | 4% [at 35.3 µM] (inactive)
Nc1cc(C(=O)O)ccc1Cl | 8.64% (inactive)
CCCOC(=O)CCCCC(=O)OCCC | 4.33% (inactive)
BrC/C=C/CBr | 4.67% [at 15.8 µM] (inactive)
C=C(C)C(=O)OC1CC(C)CC(C)(C)C1 (stereo not given) | 3.96% (inactive)
CCCCCCCCCCCCOC(C)=O | -2.96% (inactive)
C=C[Si](C)(C)O[Si](C)(C)C=C | -15.6% (inactive)
COCCOCCOCCOC | 1.97% (inactive)
CCCCCCCCCCCCCCCCI | 7.13% [at 15.8 µM] (inactive)
CCCCCCCCCCCCC | 8.56% (inactive)
O=C(O)/C=C/c1ccccc1 | 4.64% (inactive)
CN(C)CCOCCN(C)CCO | -7.71% (inactive)
COc1cc2c(Nc3ccc(Br)cc3F)ncnc2cc1OCC1CCN(C)CC1 | 6.62% [at 35.3 µM] (inactive)
CCCCCC(=O)OCC | 2.08% (inactive)
COc1cc(C=O)ccc1OC(=O)C(C)C | -15.2% (inactive)
O=C(O)c1ccccc1C(=O)Nc1ccc(S(=O)(=O)Nc2nccs2)cc1 | 5.82% [at 35.3 µM] (inactive)
CC(C)c1ccccc1O | 5.72% (inactive)
CCCCCCCCCCCCCCCCCCN(C)C | -0.0122% [at 35.3 µM] (inactive)

Compound | activation
Nc1ccc(S(=O)(=O)Nc2ccccn2)cc1 | 8.31% [at 35.3 µM] (inactive)
CCCC(C)CC (stereo not given) | 0.75% (inactive)
NCCc1ccn[nH]1 | 1.49% [at 35.3 µM] (inactive)
Cc1cccc(C(=O)O)c1[N+](=O)[O-] | 12.1% (inactive)
C=CC(C)(O)CC/C=C(\C)CC (stereo not given) | 0.344% (inactive)
CO[Si](CCCCl)(OC)OC | 8% (inactive)
CCCCC[Si](OCC)(OCC)OCC | -1.61% (inactive)
O=C(O)C(=O)Nc1cccc(-c2nn[nH]n2)c1 | 4.42% [at 35.3 µM] (inactive)
CCCCC/C=C/CC(=O)OC | 11.9% (inactive)
Nc1nc(=O)n([C@@H]2O[C@H](CO)[C@@H](O)[C@@H]2F)cc1I | -1.92% [at 35.3 µM] (inactive)
Cc1nc(C)nc(N2C[C@@H](C)N(c3ccnc([C@@H](C)O)n3)[C@@H](C)C2)n1 | -14.4% [at 35.3 µM] (inactive)
COc1cccc2sc(N)nc12 | 2.19% (inactive)
CCC(C)(CCC(C)C)C(=O)[O-].CCC(C)(CCC(C)C)C(=O)[O-].[Zn+2] (stereo not given) | 0.713% (inactive)
Cc1ccc2c(c1)c1c3n2CCNC3CCC1 (stereo not given) | -3.97% [at 35.3 µM] (inactive)
NC(=O)C1(N2CCCCC2)CCN(CCCC(=O)c2ccc(F)cc2)CC1 | 1.58% [at 35.3 µM] (inactive)
CC(=O)OC(C)(C)Cc1ccccc1 | 5.94% (inactive)
Cc1cc(C)cc([N+](=O)[O-])c1 | -6.74% (inactive)
C[C@H](CCC(=O)O)[C@H]1CC[C@H]2[C@@H]3[C@H](O)C[C@@H]4C[C@H](O)CC[C@]4(C)[C@H]3C[C@H](O)[C@]12C | 0.826% [at 35.3 µM] (inactive)
CCOC(=O)C(=O)c1csc(NC=O)n1 | -1.64% [at 35.3 µM] (inactive)
Cc1cccc(Nc2ccncc2S(=O)(=O)NC(=O)NC(C)C)c1 | 8.92% [at 35.3 µM] (inactive)

— PubChem BioAssay (Tox21)
